What all share (experiment): NCI-60 one-dose screen, 48 h (100 = growth as untreated, 0 = no growth, -100 = all killed)
One assay concerns NCI-H23 lung. As to conditions: 10 µM unless noted.
The next assay deals with NCI-H322M lung. As to conditions: 10 µM unless noted.
A further assay relates to HOP-62 NSCLC. As to conditions: 10 µM unless noted.
For the next assay, the system named is NCI-H460 lung. As to conditions: 10 µM unless noted.
The subject of a further assay is HOP-92 NSCLC. As to conditions: 10 µM.
The subject of the next assay is NCI-H522 lung. The following applies: 10 µM unless noted.
The subject of a further assay is A549/ATCC NSCLC. The following applies: 10 µM unless noted.
The subject of another assay is 786-0 renal. The following applies: 10 µM unless noted.
For the next assay, the system named is COLO 205 colon. The following applies: 10 µM unless noted.
For a further assay, the system named is DU-145 prostate. The following applies: 10 µM unless noted.
In the next assay the test system is K-562 leukemia. As to conditions: 10 µM unless noted.
The test system of another assay is MALME-3M melanoma. As to conditions: 10 µM unless noted.
A further assay concerns MDA-MB-231 breast. As to conditions: 10 µM unless noted.
A further assay relates to SF-268 CNS. The following applies: 10 µM unless noted.
For a further assay, the system named is SF-295 CNS. As to conditions: 10 µM unless noted.
Another assay has as its system SF-539 CNS. As to conditions: 10 µM unless noted.
The next assay relates to UACC-257 melanoma. The following applies: 10 µM unless noted.
A further assay concerns RXF 393 renal. As to conditions: 10 µM unless noted.
For the next assay, the system named is M14 melanoma. The following applies: 10 µM unless noted.

Molecules are shown by their SMILES. Compounds without any hit were thinned out: in the full panel of roughly 83,000, 20% have a hit.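 In brief: 96-well plates, 48 h treatment, single concentration, percent growth endpoint.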 A number with no mark means an inactive call. The source made the active and inactive calls. How the source made its calls: active means growth percent below 10; inactive means the rest.

With `COc1ccc(/C=C(/C)c2ccc3ccc(OC)cc3[o+]2)c(O)c1`, the growth is 53.2% in the assay on NCI-H23 lung; 94.7% with NCI-H322M lung; 92.1% in the assay on HOP-62 NSCLC; 81.5% with NCI-H460 lung; 66.7% in the assay with HOP-92 NSCLC; 53.1% in the assay on NCI-H522 lung. Also, the growth was 102% with A549/ATCC NSCLC; 88.9% with 786-0 renal; 115% in the assay on COLO 205 colon; 86.1% in the assay on DU-145 prostate; 31.9% in the assay on K-562 leukemia; 85.2% in the assay on MALME-3M melanoma. Also, the growth in the assay on MDA-MB-231 breast is 72.7%; in the assay with SF-268 CNS, 88.1%; in the assay with SF-295 CNS it was 94.2%; in the assay with SF-539 CNS, 96.1%; in the assay with UACC-257 melanoma, 89.7%.

Regarding `Cc1ccc(NC(=O)c2ccc(CN3CCOCC3)c(C(F)(F)F)c2)cc1Oc1ccc(-c2[nH]nc3ncnc(N)c23)cc1`, the growth with NCI-H23 lung was 84.6%; with NCI-H322M lung, 72%; in the assay on HOP-62 NSCLC, 86.9%; with NCI-H460 lung it was 66.3%; with HOP-92 NSCLC it was 50.8%; with NCI-H522 lung, 62.5%. The growth with A549/ATCC NSCLC is 65.1%; with 786-0 renal, 69.2%; in the assay on DU-145 prostate, 76.9%; in the assay with K-562 leukemia it was 20%; in the assay with MALME-3M melanoma, 27.4%; in the assay with MDA-MB-231 breast, 54.3%. Also, the growth with RXF 393 renal was 40.5%; in the assay on SF-268 CNS, 81.6%; in the assay with SF-295 CNS, 63.2%; in the assay on SF-539 CNS, 49.3%; with UACC-257 melanoma, 48.7%.

As to `C=CC(=O)N1CC=C(c2cc3c(N[C@H](C)c4ccccc4)ncnc3[nH]2)CC1`, the growth with NCI-H23 lung is 78.4%; in the assay with NCI-H322M lung it was 27.2%; in the assay with HOP-62 NSCLC it was 58.1%; in the assay on NCI-H460 lung it was 101%; with HOP-92 NSCLC, 39%; in the assay with A549/ATCC NSCLC it was 60.4%. Further, the growth was 49.9% in the assay on 786-0 renal; 92.1% in the assay with COLO 205 colon; 40.3% in the assay on DU-145 prostate; 84.2% with K-562 leukemia; 104% with MALME-3M melanoma; 47.8% with MDA-MB-231 breast. For the same compound, the growth in the assay with RXF 393 renal is -27.6% (active); with SF-268 CNS it was 63.4%; with SF-295 CNS it was 79%; in the assay with SF-539 CNS it was 60.1%; in the assay on UACC-257 melanoma it was 102%; with M14 melanoma, 100%.

In the case of `CNC(=O)c1cc(-c2ccc(NC(=S)Nc3cc(C(F)(F)F)cc(C(F)(F)F)c3)cc2)nc2cccnc12`, the growth was 93.7% in the assay with NCI-H23 lung; 111% with NCI-H322M lung; 79.2% with HOP-62 NSCLC; 92.1% in the assay with NCI-H460 lung; 76.8% in the assay with HOP-92 NSCLC; 88.3% in the assay with A549/ATCC NSCLC. Further, the growth was 89.3% with 786-0 renal; 110% with COLO 205 colon; 84.9% with DU-145 prostate; 94.9% with K-562 leukemia; 99.2% in the assay with MALME-3M melanoma; 88.7% in the assay on MDA-MB-231 breast. In addition, the growth in the assay with RXF 393 renal is 41.1%; in the assay on SF-268 CNS, 88.2%; with SF-295 CNS, 89.9%; with SF-539 CNS, 92.1%; in the assay on UACC-257 melanoma, 102%; with M14 melanoma, 98.5%.

The values above are taken from PubChem BioAssay (NCI).
